Our source for the Percent Effect values is ChEMBL document CHEMBL3988442, “University of Dundee, Small-Polar-MMV Screening Library” (2021).

The structures appear in SMILES notation. For some assays here: Results with a measured potency or affinity are listed apart.

Design in all cases: scale not given: direction of the effect not stated beside the values
Experiment [1] addresses Protein translocase subunit SecA (Escherichia coli (strain K12)) (UniProt P10408). Nature of the experiment: Assay to Identify E. coli SecA ATPase Inhibitors. The experiment is classed as functional. Conditions: 30 µM.
The target of experiment [2] is T1, Ubiquitin-activating enzyme e1, putative (Leishmania donovani (strain BPK282A1)) (UniProt E9BSI1).
T1 sequence (whole entry): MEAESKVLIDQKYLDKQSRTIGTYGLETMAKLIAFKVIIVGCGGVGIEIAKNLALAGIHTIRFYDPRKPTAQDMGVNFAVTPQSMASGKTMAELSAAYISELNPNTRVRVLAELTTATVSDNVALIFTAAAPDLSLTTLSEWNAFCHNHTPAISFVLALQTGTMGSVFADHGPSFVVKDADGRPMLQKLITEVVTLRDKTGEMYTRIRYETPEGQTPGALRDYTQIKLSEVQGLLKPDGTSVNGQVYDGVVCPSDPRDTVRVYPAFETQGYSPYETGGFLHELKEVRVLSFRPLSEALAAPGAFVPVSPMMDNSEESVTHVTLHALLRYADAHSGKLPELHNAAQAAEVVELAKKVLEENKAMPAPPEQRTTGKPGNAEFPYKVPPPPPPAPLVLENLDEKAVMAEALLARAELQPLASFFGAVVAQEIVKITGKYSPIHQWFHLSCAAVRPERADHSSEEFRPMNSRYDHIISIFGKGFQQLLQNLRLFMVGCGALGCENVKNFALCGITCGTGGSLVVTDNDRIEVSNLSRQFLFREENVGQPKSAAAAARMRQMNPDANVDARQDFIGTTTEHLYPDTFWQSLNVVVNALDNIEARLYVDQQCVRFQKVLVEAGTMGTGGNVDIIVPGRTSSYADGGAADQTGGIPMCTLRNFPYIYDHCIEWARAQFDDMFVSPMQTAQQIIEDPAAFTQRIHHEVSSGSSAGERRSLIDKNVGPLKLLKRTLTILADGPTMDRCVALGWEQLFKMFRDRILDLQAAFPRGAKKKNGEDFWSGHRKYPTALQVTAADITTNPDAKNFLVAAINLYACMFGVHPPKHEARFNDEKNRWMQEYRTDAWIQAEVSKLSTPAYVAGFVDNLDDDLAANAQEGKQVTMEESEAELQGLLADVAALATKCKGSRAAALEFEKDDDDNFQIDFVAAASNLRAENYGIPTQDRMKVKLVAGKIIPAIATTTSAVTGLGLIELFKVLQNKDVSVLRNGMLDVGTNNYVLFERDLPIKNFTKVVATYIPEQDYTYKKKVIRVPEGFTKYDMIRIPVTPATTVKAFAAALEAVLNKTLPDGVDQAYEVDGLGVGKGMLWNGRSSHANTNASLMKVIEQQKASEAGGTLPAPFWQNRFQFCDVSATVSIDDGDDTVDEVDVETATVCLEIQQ
In words: Leishmania donovani Ubiquitin Activating Enzyme (LdE1). It is filed as functional. Conditions: 30 µM.

The target of experiment [3] is Sialic acid-binding Ig-like lectin 9 (Homo sapiens) (UniProt Q9Y336). In words: Hs-Siglec9 ALPHAscreen SOP 20170721. Conditions: 10 µM.
For the next experiment, the system named is Trypanosoma cruzi. In words: Trypanosoma cruzi phosphomannomutase and mannose-1-phosphate guanylyltransferase assay. It is filed as functional. Conditions: 10 µM.
Experiment [4] has as its target T2, Arginase-2, mitochondrial (Homo sapiens) (UniProt P78540).
T2 sequence (whole entry): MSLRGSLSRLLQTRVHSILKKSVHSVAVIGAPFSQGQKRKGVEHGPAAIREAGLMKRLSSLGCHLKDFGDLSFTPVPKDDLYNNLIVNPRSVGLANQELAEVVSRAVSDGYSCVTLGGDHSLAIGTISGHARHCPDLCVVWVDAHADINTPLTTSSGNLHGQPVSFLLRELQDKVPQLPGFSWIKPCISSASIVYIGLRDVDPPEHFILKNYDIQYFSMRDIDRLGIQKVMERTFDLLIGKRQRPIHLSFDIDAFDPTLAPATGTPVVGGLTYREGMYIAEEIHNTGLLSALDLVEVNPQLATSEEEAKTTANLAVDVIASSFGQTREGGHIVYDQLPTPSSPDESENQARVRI
Nature of the experiment: in vitro enzyme assay to detect the production of urea directly proportional to the activity of Arginase II. Note: in the data most compounds retested in dose-response had high values. The following applies: 33.3 µM. The experiment is classed as functional.

Experiment [5] has as its target T3, Proteasome subunit beta (Trypanosoma cruzi) (UniProt O96673).
T3 sequence (whole entry): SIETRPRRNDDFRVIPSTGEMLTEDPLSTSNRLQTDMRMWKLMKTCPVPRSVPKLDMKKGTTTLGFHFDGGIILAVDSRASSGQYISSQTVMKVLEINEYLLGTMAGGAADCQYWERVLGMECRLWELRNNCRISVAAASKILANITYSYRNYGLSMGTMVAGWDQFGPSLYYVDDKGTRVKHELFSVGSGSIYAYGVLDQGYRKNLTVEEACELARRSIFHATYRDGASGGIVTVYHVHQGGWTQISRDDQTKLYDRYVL
Nature of the experiment: Trypanosoma cruzi proteasome chymotrypsin-like activity (TcProtChymo) assay. Note: in the data most compounds retested in dose-response had high values. It is filed as functional. Conditions: 9.37 µM.

Another experiment is filed under the species Homo sapiens. Nature of the experiment: To identify inhibition of the IFN signalling (Jak-Stat) pathway via expression of an eGFP reporter gene under the control of an IFN-stimulated response element (ISRE) containing MxA promoter. The experiment is classed as functional. Conditions: 30 µM.
Experiment [6] deals with T4, Tyrosyl-tRNA synthetase, putative (Trypanosoma cruzi (strain CL Brener)) (UniProt Q4DSP6).
T4 sequence (whole entry): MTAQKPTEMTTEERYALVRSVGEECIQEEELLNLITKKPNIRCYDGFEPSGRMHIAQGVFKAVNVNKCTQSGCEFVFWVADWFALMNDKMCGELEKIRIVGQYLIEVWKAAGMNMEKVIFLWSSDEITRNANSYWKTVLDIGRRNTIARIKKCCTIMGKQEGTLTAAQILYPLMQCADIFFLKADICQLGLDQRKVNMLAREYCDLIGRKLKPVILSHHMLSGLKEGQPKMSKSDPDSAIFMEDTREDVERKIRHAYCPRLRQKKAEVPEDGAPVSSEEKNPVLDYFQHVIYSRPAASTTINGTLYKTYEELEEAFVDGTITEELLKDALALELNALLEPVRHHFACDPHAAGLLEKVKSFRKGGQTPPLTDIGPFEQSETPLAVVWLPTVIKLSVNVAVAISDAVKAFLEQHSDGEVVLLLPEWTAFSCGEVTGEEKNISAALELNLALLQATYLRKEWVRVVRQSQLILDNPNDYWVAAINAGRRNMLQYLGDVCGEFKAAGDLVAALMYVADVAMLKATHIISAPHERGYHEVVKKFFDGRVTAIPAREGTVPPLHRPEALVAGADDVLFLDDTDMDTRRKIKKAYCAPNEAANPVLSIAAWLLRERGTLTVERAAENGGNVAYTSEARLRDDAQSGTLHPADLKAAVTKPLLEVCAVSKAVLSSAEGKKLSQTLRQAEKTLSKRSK
Nature of the experiment: Trypanosoma cruzi tyrosyl tRNA synthetase (TcYRS) _High Tyrosine SOP. Note: in the data most compounds retested in dose-response had high values. The following applies: 30 µM. The experiment is classed as functional.

Experiment [7] addresses T4, Tyrosyl-tRNA synthetase, putative (Trypanosoma cruzi (strain CL Brener)). Nature of the experiment: Trypanosoma cruzi tyrosyl tRNA synthetase (TcYRS) SOP. It is filed as functional. Conditions: 30 µM.
Experiment [8] addresses Chromo domain-containing protein 1 (Saccharomyces cerevisiae (strain ATCC 204508 / S288c) (Baker's yeast)) (UniProt P32657). Nature of the experiment: ScCHD-1 Enzyme Inhibition Assay. Note: in the data most compounds retested in dose-response had high values. The experiment is classed as functional. Conditions: 30 µM.

Chromo domain-containing protein 1 (Saccharomyces cerevisiae (strain ATCC 204508 / S288c) (Baker's yeast)), sequence (P32657 whole entry, the tested form may be a part): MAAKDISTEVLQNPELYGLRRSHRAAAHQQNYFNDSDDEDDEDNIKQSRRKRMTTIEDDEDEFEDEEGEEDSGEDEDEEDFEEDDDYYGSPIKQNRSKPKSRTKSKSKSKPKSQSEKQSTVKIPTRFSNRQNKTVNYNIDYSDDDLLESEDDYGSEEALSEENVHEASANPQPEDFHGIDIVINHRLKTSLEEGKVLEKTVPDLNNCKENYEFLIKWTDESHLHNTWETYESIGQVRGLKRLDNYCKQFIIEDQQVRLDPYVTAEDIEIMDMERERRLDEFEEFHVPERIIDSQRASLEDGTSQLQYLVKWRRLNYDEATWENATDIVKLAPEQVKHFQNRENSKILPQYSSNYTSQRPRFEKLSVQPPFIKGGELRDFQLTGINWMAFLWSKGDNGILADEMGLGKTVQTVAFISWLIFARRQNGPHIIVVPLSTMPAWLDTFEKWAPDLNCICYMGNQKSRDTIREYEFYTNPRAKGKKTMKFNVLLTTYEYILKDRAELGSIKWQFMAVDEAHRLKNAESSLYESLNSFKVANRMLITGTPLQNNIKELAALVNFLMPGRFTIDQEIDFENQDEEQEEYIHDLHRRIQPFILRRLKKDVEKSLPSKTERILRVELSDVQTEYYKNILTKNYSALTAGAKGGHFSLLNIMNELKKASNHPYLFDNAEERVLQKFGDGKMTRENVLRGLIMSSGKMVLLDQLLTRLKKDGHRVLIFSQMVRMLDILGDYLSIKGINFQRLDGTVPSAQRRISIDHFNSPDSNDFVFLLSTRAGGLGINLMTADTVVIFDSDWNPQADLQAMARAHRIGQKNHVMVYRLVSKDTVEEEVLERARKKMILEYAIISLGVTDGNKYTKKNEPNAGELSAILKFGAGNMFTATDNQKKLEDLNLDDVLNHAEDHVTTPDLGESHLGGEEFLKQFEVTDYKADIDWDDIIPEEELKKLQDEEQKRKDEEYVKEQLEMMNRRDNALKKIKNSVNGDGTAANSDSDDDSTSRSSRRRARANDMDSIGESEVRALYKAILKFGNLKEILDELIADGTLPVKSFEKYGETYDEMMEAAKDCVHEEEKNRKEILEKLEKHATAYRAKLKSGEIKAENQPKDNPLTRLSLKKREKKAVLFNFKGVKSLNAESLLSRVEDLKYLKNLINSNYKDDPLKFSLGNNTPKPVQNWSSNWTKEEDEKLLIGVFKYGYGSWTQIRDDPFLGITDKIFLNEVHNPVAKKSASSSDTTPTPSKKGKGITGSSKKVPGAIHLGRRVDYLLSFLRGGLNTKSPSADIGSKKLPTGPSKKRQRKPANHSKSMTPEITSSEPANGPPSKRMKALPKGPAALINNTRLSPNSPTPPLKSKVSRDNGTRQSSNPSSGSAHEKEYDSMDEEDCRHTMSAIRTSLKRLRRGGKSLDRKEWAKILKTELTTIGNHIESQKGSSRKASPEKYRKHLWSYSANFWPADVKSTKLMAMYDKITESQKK
Sialic acid-binding Ig-like lectin 9 (Homo sapiens), sequence (Q9Y336 whole entry): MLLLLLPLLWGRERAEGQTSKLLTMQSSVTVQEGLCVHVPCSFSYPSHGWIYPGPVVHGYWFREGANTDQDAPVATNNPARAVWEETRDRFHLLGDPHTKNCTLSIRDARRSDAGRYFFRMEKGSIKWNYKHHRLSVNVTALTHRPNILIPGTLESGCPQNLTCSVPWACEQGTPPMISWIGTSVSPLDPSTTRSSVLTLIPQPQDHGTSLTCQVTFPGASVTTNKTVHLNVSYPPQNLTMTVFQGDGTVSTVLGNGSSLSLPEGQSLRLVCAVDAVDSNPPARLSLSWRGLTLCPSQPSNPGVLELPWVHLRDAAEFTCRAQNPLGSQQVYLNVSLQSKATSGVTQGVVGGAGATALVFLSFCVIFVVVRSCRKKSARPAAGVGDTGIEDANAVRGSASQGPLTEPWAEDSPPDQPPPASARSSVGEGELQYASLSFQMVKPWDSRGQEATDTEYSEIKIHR
Protein translocase subunit SecA (Escherichia coli (strain K12)), sequence (P10408 whole entry): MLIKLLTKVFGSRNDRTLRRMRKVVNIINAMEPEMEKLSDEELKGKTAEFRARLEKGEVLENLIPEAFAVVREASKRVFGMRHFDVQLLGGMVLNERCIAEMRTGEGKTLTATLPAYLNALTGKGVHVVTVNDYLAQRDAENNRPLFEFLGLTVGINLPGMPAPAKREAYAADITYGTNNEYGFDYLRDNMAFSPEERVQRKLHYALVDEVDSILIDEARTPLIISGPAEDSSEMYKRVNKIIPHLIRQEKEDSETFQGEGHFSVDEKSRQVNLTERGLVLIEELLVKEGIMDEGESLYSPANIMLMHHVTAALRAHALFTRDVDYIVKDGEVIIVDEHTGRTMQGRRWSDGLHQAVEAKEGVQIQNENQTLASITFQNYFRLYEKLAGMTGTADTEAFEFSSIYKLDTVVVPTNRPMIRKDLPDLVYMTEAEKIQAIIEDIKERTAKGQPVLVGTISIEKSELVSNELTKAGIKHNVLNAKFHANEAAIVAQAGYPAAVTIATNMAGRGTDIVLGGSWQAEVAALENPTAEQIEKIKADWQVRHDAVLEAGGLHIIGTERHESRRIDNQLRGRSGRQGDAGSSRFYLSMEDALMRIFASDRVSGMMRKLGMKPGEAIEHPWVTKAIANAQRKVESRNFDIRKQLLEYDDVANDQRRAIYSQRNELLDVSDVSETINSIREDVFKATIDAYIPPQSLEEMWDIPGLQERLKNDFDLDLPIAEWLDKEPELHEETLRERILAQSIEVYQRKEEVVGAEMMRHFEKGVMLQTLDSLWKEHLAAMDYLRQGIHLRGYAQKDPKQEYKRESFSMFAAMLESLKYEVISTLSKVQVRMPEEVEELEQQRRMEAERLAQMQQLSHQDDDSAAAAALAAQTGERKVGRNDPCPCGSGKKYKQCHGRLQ

Consider `CC(C)(C)C(O)CN1CCN(C(=O)c2cccc3ncccc23)CC1` (stereo not given), for which the Percent Effect in [1] was -3.23%; in experiment [2], 12.8%; in experiment [3], -15.5%; in the experiment with Trypanosoma cruzi, -7.23%; in experiment [4] it was -0.41%; in experiment [5], 8.11%. Further, the Percent Effect in the experiment listed under Homo sapiens was -0.457%; in experiment [6], 3.35%; in experiment [7], 10.8%; in [8], -6.72%.
For `CCCC(=O)N1CCC2(CC1)CC(NC(C)=O)c1ccccc1O2` (stereo not given), the Percent Effect in experiment [1] was 0.455%; in [2], 1.3%; in experiment [3], -0.437%; in the experiment on Trypanosoma cruzi, -4.69%; in [4], 7.31%; in [5] it was -0.0858%. The Percent Effect in the experiment listed under Homo sapiens was 6.03%; in experiment [6], -1.93%; in [7], -5%; in [8], -2.27%.
In the case of `Cc1ccc(-c2nc(CNCC3CN(C)CCO3)cs2)o1` (stereo not given), the Percent Effect is 0.253% in experiment [1]; 28.6% in [2]; -5.08% in experiment [3]; 6.53% with Trypanosoma cruzi; -12.9% in experiment [4]; 25.4% in [5]. Further, the Percent Effect is 20% in the experiment filed under Homo sapiens, 6.86% in experiment [6], 21.2% in experiment [7] and -12.3% in experiment [8].
`O=C(c1ccc2c(c1)OCO2)N1CCN(c2cnccn2)CC1`: the Percent Effect in experiment [1] was -4.95%; in experiment [2], 12.8%; in [3] it was -0.564%; with Trypanosoma cruzi it was -1.6%; in experiment [4], 4.51%; in [5], 10.2%. Besides, the Percent Effect in the experiment filed under Homo sapiens is 16%; in experiment [6], 5.26%; in [7], 13.2%; in [8], -6.8%.
Take `NCc1cn(-c2ccccc2C(=O)NCc2cccc(Cl)c2)cn1`: the Percent Effect in experiment [1] is 0.846%; in experiment [2], 9.33%; in experiment [3], -1.67%; in the experiment with Trypanosoma cruzi, -7.3%; in experiment [4] it was 1.33%; in [5] it was 6.4%. Also, the Percent Effect was -3.19% in the experiment listed under Homo sapiens, 3.17% in experiment [6], 12.5% in [7] and -24.5% in [8].
Take `Cn1cc(-c2nc(CNCCn3cccn3)cs2)cn1`: the Percent Effect was 3.44% in experiment [1]; 10.3% in experiment [2]; -15.7% in [3]; -6.67% in the experiment with Trypanosoma cruzi; -0.41% in [4]; 16% in [5]. Besides, the Percent Effect in the experiment filed under Homo sapiens is 32.9%; in experiment [6] it was 8.13%; in [7], 13.2%; in [8], 27.9%.
As to `Cc1ccc(-c2cc(CN3CCOC(Cn4cncn4)C3)on2)cc1` (stereo not given), the Percent Effect in [1] is -2.91%; in experiment [2], 5.2%; in experiment [3] it was 4.78%; in the experiment on Trypanosoma cruzi, -0.56%; in experiment [4], -1.43%; in experiment [5], 1.4%. The Percent Effect in the experiment filed under Homo sapiens is 12.8%; in [6], 10.8%; in experiment [7], 18.8%; in experiment [8], -5.72%.
As to `CCc1ncc2c(n1)CN(CC(=O)Nc1nnc(C)s1)CC2`, the Percent Effect in experiment [1] was -2.11%; in [2] it was 5.33%; in experiment [3] it was 0.404%; in the experiment with Trypanosoma cruzi, -4.22%; in [4] it was 5.32%; in experiment [5], 8.4%. The Percent Effect was -8.8% in the experiment filed under Homo sapiens, 6.84% in [6], 10.3% in [7] and -13.6% in experiment [8].
Regarding `Cc1cnn(C2CCCN(C(=O)c3sccc3-n3cnnn3)C2)c1` (stereo not given), the Percent Effect in [1] was -2%; in experiment [2], 7.69%; in experiment [3] it was -3.12%; with Trypanosoma cruzi it was -5.54%; in [4], 2.46%; in experiment [5] it was 7.93%. Also, the Percent Effect amounted to 33.8% in the experiment listed under Homo sapiens, 5.26% in [6], 10.8% in experiment [7] and 3.04% in experiment [8].
With `Cc1cnn(CC2CCCN2C(=O)c2ccc(C(N)=O)cn2)c1` (stereo not given), the Percent Effect in [1] is -5%; in experiment [2] it was 15.4%; in [3] it was 2.02%; in the experiment with Trypanosoma cruzi it was 5.92%; in experiment [4], 2.05%; in experiment [5] it was 9.47%. Moreover, the Percent Effect in the experiment listed under Homo sapiens is 12.1%; in experiment [6], 0.478%; in experiment [7], 13.2%; in experiment [8] it was -6.88%.
Regarding `Cc1cccnc1CNCC1(O)CCCN(CC2CCCCC2)C1=O` (stereo not given), the Percent Effect in experiment [1] is -6.4%; in experiment [2], 0%; in experiment [3], -1.52%; in the experiment with Trypanosoma cruzi it was -2.04%; in experiment [4], -3.85%; in [5] it was 3.25%. Moreover, the Percent Effect in the experiment listed under Homo sapiens stood at 1.47%; in experiment [6], 7.98%; in experiment [7] it was 17.1%; in [8], 0.826%.
